From PubChem
VDR inhibitor – vitamin D3 receptor (human) inhibition | P11473 | Potency, µM, hits mostly inhibitors | VDR-SRC2-3 peptide fluorescence polarization, 2 h | 400,000 compounds, 0.93% hits | AID 504847
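Compounds are added to VDR with labelled SRC2-3 coactivator peptide and held 2 h at room temperature. Inhibition of the VDR–peptide interaction is then read as a change in fluorescence polarization.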
DT40 TDP1 no CPT – qHTS for Inhibitors of human tyrosyl-DNA phosphodiesterase 1 (TDP1): qHTS in cells in absence of CPT; AID 686978, 2013; DT40 Tdp1-/- hTDP1 cells, no CPT, ATP luminescence, 48 h; Potency, µM (highest dose often 46.2 µM), usual class: inhibitors; 420,000 compounds, 15% hits; note: nearly all actives have a fitted effect of over 55% in size
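A cellular qHTS used chicken DT40 cells lacking endogenous Tdp1 but carrying stably transfected human TDP1. Compounds were applied without camptothecin, and cell growth kinetics were judged by ATP-dependent luminescence after ≥48 hr.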
PLK1 PBD block – PLK1 (human) polo-box domain binding inhibition; 360,000 compounds, 2.8% hits; Plk1 PBD binding of FITC phosphopeptide, fluorescence polarization; AID 720504; Potency, µM, usual class: inhibitors; P53350; note: series mostly up to about 57 µM; nearly all actives have a fitted effect of over 65% in size
KAT2A inh – inhibitors of human GCN5L2 histone acetyltransferase | GCN5L2 HAT assay, ThioGlo1 CoA-SH fluorescence | Potency, µM (doses to about 58.9 µM), most hits filed as inhibitors | 390,000 compounds, 0.21% hits | AID 504327 | Q92830
Target sequence (Q92830 whole entry, looked up): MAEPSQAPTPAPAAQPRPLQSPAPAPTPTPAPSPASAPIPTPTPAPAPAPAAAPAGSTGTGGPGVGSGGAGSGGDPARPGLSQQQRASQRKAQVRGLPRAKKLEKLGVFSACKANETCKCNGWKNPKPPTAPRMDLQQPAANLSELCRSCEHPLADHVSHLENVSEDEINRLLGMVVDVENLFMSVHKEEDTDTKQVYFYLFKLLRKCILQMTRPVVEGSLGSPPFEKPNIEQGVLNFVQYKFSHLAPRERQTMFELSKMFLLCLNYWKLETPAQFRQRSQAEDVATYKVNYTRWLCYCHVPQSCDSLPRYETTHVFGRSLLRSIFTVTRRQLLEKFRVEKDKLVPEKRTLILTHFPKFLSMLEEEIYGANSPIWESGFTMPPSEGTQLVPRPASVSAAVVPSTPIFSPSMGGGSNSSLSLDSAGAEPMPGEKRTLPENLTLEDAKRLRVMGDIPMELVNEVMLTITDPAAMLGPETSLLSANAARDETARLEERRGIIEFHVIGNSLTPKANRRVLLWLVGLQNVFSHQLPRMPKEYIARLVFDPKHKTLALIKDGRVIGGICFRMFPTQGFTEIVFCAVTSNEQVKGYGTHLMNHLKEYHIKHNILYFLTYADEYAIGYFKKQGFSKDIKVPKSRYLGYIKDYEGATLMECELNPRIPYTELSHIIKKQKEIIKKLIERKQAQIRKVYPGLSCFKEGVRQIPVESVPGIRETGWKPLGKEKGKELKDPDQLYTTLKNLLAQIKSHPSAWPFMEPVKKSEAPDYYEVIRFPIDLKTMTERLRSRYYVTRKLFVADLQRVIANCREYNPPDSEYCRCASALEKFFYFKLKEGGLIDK
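Free CoA generated was detected with ThioGlo1 (50uM) fluorescence at Ex340nm/Em540nm, read immediately and after 20 min at room temperature. Enzyme, 20 nM in HEPES pH 7.5 buffer, saw compounds 15 min before adding 75uM H3(1-25) peptide and 70uM acetyl-CoA.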
TDP1 cell CPT – DT40-hTDP1 cell growth loss with CPT | chicken DT40 Tdp1-/-;hTDP1 cells + 20 nM CPT, ATP luminescence, 48 h | Potency, µM (titrated, usually from 46.2 µM), usual class: inhibitors | 420,000 compounds, 12% hits; note: nearly all actives have a fitted effect of over 55% in size
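Cell growth measured by CellTiter-Glo luminescence after a minimum 48 h, 37 C compound exposure with 20 nM CPT in Tdp1-knockout DT40 cells stably expressing hTDP1, seeded 400/well; qHTS titration format.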
TDP1 block – inhibitors of human tyrosyl-DNA phosphodiesterase TDP1; Q9NUW8; recombinant TDP1, AlphaScreen DNA substrate cleavage; Potency, µM (highest dose often 130 µM), usual class: inhibitors; 350,000 compounds, 0.28% hits; AID 485290; note: nearly all actives have a fitted effect of over 40% in size
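Signal: AlphaScreen proximity between streptavidin donor and anti-FITC acceptor beads on intact substrate. Reaction: Tdp1 1 nM, substrate 15 nM final, 5 min RT after 15 min compound preincubation.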
Numbers stand for hits; - = inactive; ? = inconclusive; . = not tested or not shown; [ ] = remark or other dose. Sampled rows, rich in hits. Any-hit rate of the full collection: about 18%. Calls come from the whole dose curve; as a rule, active = well fitted curve in the direction sought with a large enough effect; inconclusive = small, poorly fitted or top-dose-only effect, or another doubt; inactive = no such curve, though single readings can be large; an effect the other way counts as inactive or inconclusive.

SMILES | VDR inhibitor | DT40 TDP1 no CPT | PLK1 PBD block | KAT2A inh | TDP1 cell CPT | TDP1 block
Oc1ccc(CNc2cccc(F)c2F)c2cccnc12 | . | . | . | - | . | .
O=C(c1ccc(COc2ccccc2Br)o1)N1N=C(C(F)F)CC1(O)C(F)F (centres undefined) | - | 26µM | - | - | 18µM | -
N#CC1=C(N)N2C(=C(C#N)C1c1cccc(Br)c1)Nc1ccccc12 (centres undefined) | - | 3.26µM | - | - | 3.66µM | -
CN(Cc1nc(-c2ccc(Cl)cc2)no1)C(=O)c1ccc2c(c1)OCO2 | - | - | - | - | - | .
O=C(COC(=O)c1ccc(OC(F)F)cc1)NCc1cccs1 | - | ? | - | - | - | -
COc1ccccc1CNc1ncnc2sc(C(=O)N3CCN(C)CC3)c(C)c12 | . | - | . | . | -[9.04 µM] | .
Cc1nc2ccc(NC(=O)c3cccc(C(F)(F)F)c3)cc2o1 | - | ? | - | - | 23µM | -
CCOc1ccccc1N(C)C(=O)C1CCCN(c2ncnc3onc(-c4ccc(F)cc4)c23)C1 (centres undefined) | - | 8.2µM | . | - | 12µM | -
COc1ccc(CCNC(=O)c2ccc(N(C)S(=O)(=O)c3ccccc3)cc2)cc1 | - | ? | - | - | ? | -
COc1cc(Cl)c(NC(=O)c2cc3ccccn3n2)c(OC)c1 | - | 20.6µM | . | - | 16.4µM | -
CC1CCN(S(=O)(=O)c2ccc3nc(Nc4cccc(C(F)(F)F)c4)ccc3c2)CC1 | - | ? | . | - | 18µM | -
Cc1cc(C(=O)Nn2c(-c3ccc(Br)cc3)nc3ccccc3c2=O)ccc1[N+](=O)[O-] | - | ? | - | - | 29.1µM | -
O=C(c1cccc(S(=O)(=O)N2CCc3ccccc32)c1)N1CCCC(C(F)(F)F)C1 (centres undefined) | - | 20.6µM | - | - | 10.3µM | -[0.505 µM]
CCCn1c(-c2ccc(S(=O)(=O)N3CCOCC3)cc2)csc1=Nc1ccc(OCC)cc1 | - | 2.9µM | . | - | 4.1µM | -
O=C(NN=Cc1cc([N+](=O)[O-])ccc1O)c1cccc2ccccc12 | - | 7.3µM | - | . | 7.3µM | .
CSCC[C@H](NC(=O)[C@H](Cc1ccccc1)NC[C@@H](NC[C@@H](N)CS)C(C)C)C(=O)O | 35µM | ? | . | - | - | -
COc1ccc(CN(C)C(=O)c2ccc(NS(=O)(=O)c3ccc(F)cc3)cc2)c(OC)c1OC | - | ? | - | - | ? | -
Cc1cc(/C=C2\C(=N)N3N=C(c4ccco4)SC3=NC2=O)c(C)n1Cc1ccccc1 | - | - | 27µM | ? | - | -
O=c1oc2ccccc2c(Nc2ccc3ccccc3c2)c1[N+](=O)[O-] | - | ? | - | - | 14.6µM | -
Cn1c(CCc2nc3ccccc3[nH]2)nnc1SCC#N | - | - | 19µM | - | - | .
Cc1ccc(C(C)C)c2oc(=O)cc(-c3ccc(-c4ccc(C(F)(F)F)cc4)cc3)c12 | - | 21µM | - | - | 15µM | -
COc1ccc(C(=O)c2c[nH]c(C(=O)N=CN(C)C)c2)cc1 | - | - | - | - | - | -
COc1ccc(-c2cc(C(=O)Nc3cc(C)on3)c3ccccc3n2)c(OC)c1 | - | 9.2µM | - | - | 11.6µM | -
COc1cccc(CN2CC(C(=O)NCCc3ccc(C)o3)CCC2=O)c1 (centres undefined) | ? | - | - | - | - | -
O=C(CSc1ncn[nH]1)c1cccc([N+](=O)[O-])c1 | ? | - | ? | - | - | -
SMILES | VDR inhibitor | DT40 TDP1 no CPT | PLK1 PBD block | KAT2A inh | TDP1 cell CPT | TDP1 block
COc1cccc(C2=Nn3c(nnc3-c3ccccc3C)SC2)c1 | . | . | . | . | . | -
C=CCc1cccc(/C=N/NC(=O)C[n+]2ccccc2)c1O | - | ? | - | - | ? | .
O=C(O)C#CC(=O)O | . | - | . | . | - | .
CCOC1=C2CN(S(=O)(=O)c3ccc(C)cc3)[C@H](c3ccccc3)C[C@@H]2N(S(=O)(=O)c2ccc(C)cc2)[C@H](c2cccs2)C1 | . | - | - | . | - | .
CCCn1c2ccccc2c2nnc(SCCN3CCOCC3)nc21 | - | ? | - | - | ? | -
CCOC(=O)c1c(NC(C)=O)c2c3c(sc2n1Cc1cc(C)ccc1C)CCCC3 | - | ? | . | - | 5.8µM | -
Cc1ccc(Cn2c(C(=O)O)c(CNCc3ccccc3Cl)c3ccc(C)cc32)cc1 | - | ? | . | - | 23µM | -
CCCCc1ccc(Nc2nc(CCC)cc(=O)[nH]2)cc1 | - | 16µM | - | - | ? | -
CCn1cc(C(=O)NCC(=O)OC)c2cc(OC)c(OC)cc2c1=O | - | - | - | - | - | -
Cc1oc(=O)c(NC(=O)c2cccc(Cl)c2)cc1C(=O)c1ccccc1 | 39.8µM | 20.6µM | - | - | 29.1µM | -
COc1cc(NC(=O)CCS(=O)(=O)c2ccc(Br)cc2)cc(OC)c1 | - | ? | . | - | - | -
COCCC(=O)N1CCCC(C(=O)c2ccc(C(F)(F)F)cc2)C1 (centres undefined) | - | - | - | - | - | -
N=c1n(CCO)c2ccccc2n1Cc1ccc(Cl)cc1 | - | 16µM | - | - | 26µM | -
NS(=O)(=O)c1cc([C@@]2(O)NC(=O)c3ccccc32)ccc1Cl | - | . | . | - | . | -[21 µM]
COC(=O)C(C)NC(=O)c1ccc(C(C)(C)C)cc1 (centres undefined) | - | - | - | - | - | -
Cc1ccc(NC(=O)C2(c3ccccc3)CCCC2)nc1 | - | 15µM | - | . | ? | .
CCCC[C@H](NC(=O)[C@H](CC(C)C)NC(=O)CNC(=O)[C@@H](NC(=O)[C@H](Cc1ccccc1)NC(=O)[C@H](CO)NC(=O)[C@@H](N)CC(=O)O)C(C)C)C(N)=O | - | . | . | - | . | -
CCOC(=O)c1[nH]c2ccc(OC)cc2c1NC(=S)N1CCN(c2ccccc2OC)CC1 | - | 8.2µM | - | - | 5.2µM | -
CCCCNC(=S)N/N=C/C1=CCC2CC1C2(C)C (centres undefined) | - | 18µM | - | - | ? | -
COc1ccccc1NNC(=O)C(O)(c1ccccc1)c1ccccc1 | - | - | - | - | - | .
O=C(c1ccc(Cl)cc1)N1CCN(S(=O)(=O)/C=C/c2ccccc2)CC1 | - | 21µM | - | - | ? | -
COc1ccc(NC(=O)c2cc(C3CCCCN3S(=O)(=O)Cc3ccccc3)on2)cn1 (centres undefined) | . | ? | - | . | - | .
COc1ccc(-c2cccc(C3CC=CC4C3C(=O)N(Cc3ccccc3)C4c3cc(C)ccc3F)c2)cc1 (centres undefined) | . | . | . | - | . | -
c1ccc2cc(C3OCC4(CCCC4)CO3)ccc2c1 | . | - | - | . | ? | .
COc1ccc(C2/C=C\CN(Cc3ccc(N(C)C)cc3)CC(=O)N2Cc2ccc(F)cc2)cc1 (centres undefined) | - | ? | - | - | ? | -
